Compounds without any hit were thinned out: in the full panel of roughly 83,000, 20% have a hit.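 Assay: single dose, 48 h. Readout: percent growth (0 = no net growth; negative = cell death). Active: <10.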 Active and inactive are the calls of the source.

For this test, the system named is HL-60(TB) leukemia. Description: NCI-60 one-dose screen, 48 h (100 = growth as untreated, 0 = no growth, -100 = all killed). Particulars: 10 µM unless noted.
As to `NC(=O)c1cc(-c2ccc3ncnc(N4CCc5cc(F)c(Cl)cc54)c3c2)cnc1N`, the growth is -4.97% (active).

`O=C(/C=C/c1ccccc1)c1cccc(O)c1`: the growth was 87.5% (inactive).

For the molecule `C=CCn1c(SCC(=O)c2ccc(Br)cc2)nnc1-c1c[nH]c2ccccc12`, the growth is 92.3% (inactive).

As to `COc1cc2cc(Oc3ccc(NC(=O)Nc4ccc(F)c(C(F)(F)F)c4)cc3)c(C)nc2cc1OCCN(C)C`, the growth is 94.3% (inactive).

As for `N#C/C(=C\c1ccc(-c2ccc(Cl)cc2Cl)o1)c1ccc(F)cc1`, the growth is 95.9% (inactive).

For `CC1=C(C)C(=O)C(Nc2cccc(C(=O)OC(C)(C)C)c2)=CC1=O`, the growth was 71% (inactive).

For the molecule `C=C(C)[C@@H]1CC[C@]2(C(=O)NCCCCCN(CCC#N)CCC#N)CC[C@]3(C)[C@H](CC[C@@H]4[C@@]5(C)CCC(=O)C(C)(C)[C@@H]5CC[C@]43C)[C@@H]12`, the growth is 127% (inactive).

For `O=C1Nc2ccccc2/C1=C/c1ccc(COCC2CO2)n1-c1ccc(O)cc1` (centres undefined), the growth was 103% (inactive).

For the molecule `Nn1c(N/N=C/c2nc3ccccc3s2)n[nH]c1=S`, the growth is 136% (inactive).

As to `Cc1ccc(-c2nnc(SCc3ccc(O)c4ncccc34)o2)cc1`, the growth was 4.59% (active).

Turning to `O=C(CCCCCCNC(=O)c1csc(Br)n1)NO`, the growth is 5.2% (active).

For the molecule `COc1ccc(-n2c(/C=C3\C(=O)Nc4ccccc43)ccc2CO)cc1`, the growth is 92.7% (inactive).

With `CC(=O)/C(N=Nc1ccc2oc(=O)ccc2c1)=C(\C)O`, the growth was -15.3% (active).

Regarding `NC(=O)c1cccc(C#CCNC[C@H]2C[C@@H](n3ccc4c(Cl)ncnc43)[C@H](O)[C@@H]2O)c1`, the growth is 102% (inactive).
